Assay results taken from PubChem BioAssay AID1259313 (Sanford-Burnham Center for Chemical Genomics, 2017).
The campaign covered roughly 340,000 compounds. About 8,500 (2.5%) were called active. This is one part of a sample in which actives are shown more often than they occur. Values without a mark were called inactive.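 Rule for the calls: active = melting temperature shift of at least 10% of the positive control shift, at one fixed dose; inactive = the rest.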

System: Glutamate receptor ionotropic, NMDA 3A (GRIN3A) ligand-binding domain
Assay: binders of NR3A ligand-binding domain, primary screen, biophysical, differential scanning fluorimetry, uHTS (AID 1259313)
Settings: NR3A LBD differential scanning fluorimetry, at 25 µM, hits give high values, 0% = protein alone, 100% = glycine-bound protein

`NS(=O)(=O)c1cc(C(=O)NCCOc2ccccc2)c(Cl)cc1Cl` was tested. Which Tm shift relative to glycine control did it give?
The Tm shift relative to glycine control was -0.6%.

For `C/C(N)=C(/C#N)C(=O)COC(=O)CNS(=O)(=O)c1ccc(C)cc1`, which Tm shift relative to glycine control is on record?
Its Tm shift relative to glycine control is -0.65%.

With `O=C(CCCCCn1c(=S)[nH]c2cc3c(cc2c1=O)OCO3)N1CCN(c2ccc(F)cc2)CC1` as the molecule, how does the Tm shift relative to glycine control read?
The Tm shift relative to glycine control was 11.6% (active).

For `Cc1c(S(=O)(=O)NC(C)c2ccccc2)c(=O)n(C)c(=O)n1C` (configuration not stated), which Tm shift relative to glycine control is on record?
The Tm shift relative to glycine control was -6.52%.

With `O=C1c2ccccc2NC(c2ccc(-c3cccc(Cl)c3)o2)N1O` (configuration not stated) as the molecule, how does the Tm shift relative to glycine control read?
The Tm shift relative to glycine control was -0.47%.

Which Tm shift relative to glycine control does the source give for `O=C(O)CSc1ccc(S(=O)(=O)N2CCCC2)cn1` here?
The Tm shift relative to glycine control was 0.42%.

For `Cc1ccc(-c2c3c(=O)n(C)c(=O)n(C)c3cn2-c2ccccc2O)cc1`, which Tm shift relative to glycine control is on record?
Its Tm shift relative to glycine control is 22.9% (active).

For `O=C(CN1CCN(S(=O)(=O)c2ccc(Cl)s2)CC1)NCc1ccc(Cl)cc1`, which Tm shift relative to glycine control is on record?
The Tm shift relative to glycine control was -1.27%.

How did the Tm shift relative to glycine control turn out when `CC1CCN(c2ccc(-c3ccc(NC(=O)c4ccco4)cc3)nn2)CC1` was run?
Its Tm shift relative to glycine control is 5.6%.

For `CCn1c(=S)sc2c(=O)n(CC(=O)Nc3cccc(Br)c3)c(C)nc21`, which Tm shift relative to glycine control is on record?
Its Tm shift relative to glycine control is 19% (active).

`Cc1ccc(-c2nnc(-c3ccc(NC(=O)c4cccs4)cc3)o2)cc1` was tested. Which Tm shift relative to glycine control did it give?
Its Tm shift relative to glycine control is 22.2% (active).

How did the Tm shift relative to glycine control turn out when `O=[N+]([O-])c1ccccc1SNc1ccccn1` was run?
The Tm shift relative to glycine control was 1.04%.

How did the Tm shift relative to glycine control turn out when `CCOc1ccccc1NC(=O)Cn1nnc(C(=O)NCc2cccs2)c1N` was run?
The Tm shift relative to glycine control was -0.84%.

Which Tm shift relative to glycine control does the source give for `Clc1ccc2nc(CSc3ccccc3)cn2c1` here?
The Tm shift relative to glycine control was 0.36%.

With `COc1cccc(/C=N/NC(=O)c2[nH]nc3c2CCc2ccccc2-3)c1O` as the molecule, how does the Tm shift relative to glycine control read?
The Tm shift relative to glycine control was 20.4% (active).

Which Tm shift relative to glycine control does the source give for `CC(C)(C)NC(=O)COc1ccc(CNc2ccc3[nH]c(=O)[nH]c3c2)cc1` here?
The Tm shift relative to glycine control was -1.72%.

How did the Tm shift relative to glycine control turn out when `CC(Sc1nc(-c2ccccc2)cc(C(F)(F)F)n1)C(=O)Nc1ccc2c(c1)OCO2` (configuration not stated) was run?
The Tm shift relative to glycine control was -3.7%.

For `Cc1cccc(N=C2NC(=O)CS2)c1C`, which Tm shift relative to glycine control is on record?
Its Tm shift relative to glycine control is 5.95%.

For `CCN(CC)Cc1c(C(=O)OC)nnn1-c1nonc1N`, which Tm shift relative to glycine control is on record?
The Tm shift relative to glycine control was -0.56%.

For `Cc1ccc(-c2csc(NCCc3nc4cc(Cl)c(Cl)cc4n3CCOCCO)n2)cc1`, which Tm shift relative to glycine control is on record?
Its Tm shift relative to glycine control is -1.81%.

`O=C(CCNC(=O)Cn1ccc2ccccc2c1=O)NCCC1=CCCCC1` was tested. Which Tm shift relative to glycine control did it give?
Its Tm shift relative to glycine control is -1.72%.

For `Cc1csc(=O)n1CCC(=O)OCC(=O)NNC(=O)c1ccc(Br)cc1`, which Tm shift relative to glycine control is on record?
Its Tm shift relative to glycine control is -0.85%.

For `CCOC(=O)CN1C(=O)C(=O)c2cc(C)ccc21`, which Tm shift relative to glycine control is on record?
The Tm shift relative to glycine control was 0.43%.

Which Tm shift relative to glycine control does the source give for `N#Cc1cc([N+](=O)[O-])ccc1NC(=O)COC(=O)c1cnccn1` here?
The Tm shift relative to glycine control was 0.45%.

For `COC(=O)Cc1ccc(NC(=S)NCc2ccc(Cl)cc2)cc1`, which Tm shift relative to glycine control is on record?
Its Tm shift relative to glycine control is -5.66%.

How did the Tm shift relative to glycine control turn out when `CCOC(=O)C1=CN(Cc2ccc(Br)cc2)S(=O)(=O)N(C)C1C` (configuration not stated) was run?
The Tm shift relative to glycine control was 16.8% (active).

How did the Tm shift relative to glycine control turn out when `CC(C)=CCc1c(O)c(CC=C(C)C)c2occ(-c3ccc(O)cc3)c(=O)c2c1O` was run?
The Tm shift relative to glycine control was 31.4% (active).

With `CC(=O)NCC(O)c1ccc([N+](=O)[O-])cc1` (configuration not stated) as the molecule, how does the Tm shift relative to glycine control read?
Its Tm shift relative to glycine control is 12.1% (active).

`COc1ccc(C(=O)Nc2sc(C)c(C)c2CN2CCOCC2)cc1` was tested. Which Tm shift relative to glycine control did it give?
Its Tm shift relative to glycine control is -2.24%.

How did the Tm shift relative to glycine control turn out when `C/C(=C/C(=O)N1CCN(C)CC1)C(=O)O` was run?
Its Tm shift relative to glycine control is -0.35%.

`COCCNC(=O)Cn1cc(C(=O)c2cccs2)c2ccccc21` was tested. Which Tm shift relative to glycine control did it give?
The Tm shift relative to glycine control was 4.81%.

How did the Tm shift relative to glycine control turn out when `Cc1cc(C)c2cc(CN(Cc3cccs3)Cc3nnnn3CC3CCCO3)c(=O)[nH]c2c1` (configuration not stated) was run?
Its Tm shift relative to glycine control is -5.51%.

How did the Tm shift relative to glycine control turn out when `O=P(O)(CP(=O)(c1ccccc1)c1ccccc1)c1ccccc1O` was run?
The Tm shift relative to glycine control was -4.72%.

`CCOC(=O)c1cc2c(=O)[nH]c(C(Cl)(Cl)Cl)nc2o1` was tested. Which Tm shift relative to glycine control did it give?
Its Tm shift relative to glycine control is 5.2%.

How did the Tm shift relative to glycine control turn out when `CCN(CC(=O)Nc1ccc(S(=O)(=O)N2CCCC2)cc1)CC(=O)Nc1cccc(OC)c1` was run?
Its Tm shift relative to glycine control is 0.48%.

Which Tm shift relative to glycine control does the source give for `Cc1cc(C)c2nc(NC(=O)C3CCCO3)sc2c1` (configuration not stated) here?
Its Tm shift relative to glycine control is -0.2%.

Which Tm shift relative to glycine control does the source give for `COc1cc(NC(=O)c2cc([N+](=O)[O-])ccc2Br)ccc1NC(=O)c1ccco1` here?
The Tm shift relative to glycine control was -2.17%.

Which Tm shift relative to glycine control does the source give for `COC(=O)C1=C(C)N(C)C(=S)NC1c1ccccc1` (configuration not stated) here?
The Tm shift relative to glycine control was 1.46%.

For `CC(CNc1ccc([N+](=O)[O-])cc1)NC(=O)c1ccccc1Br` (configuration not stated), which Tm shift relative to glycine control is on record?
The Tm shift relative to glycine control was 2.55%.

Which Tm shift relative to glycine control does the source give for `COC(=O)C1CCN(C(=O)c2ccc3oc(Cc4ccc(Cl)cc4)nc3c2)CC1` here?
The Tm shift relative to glycine control was 0.94%.

With `CCOCCCNC(=O)C(NC(=O)CNC(=O)c1ccccc1)c1ccc(C)cc1` (configuration not stated) as the molecule, how does the Tm shift relative to glycine control read?
Its Tm shift relative to glycine control is -0.17%.

Which Tm shift relative to glycine control does the source give for `CC(=O)c1cccc(NC(=O)C2CCCN2S(=O)(=O)c2cccc3nsnc23)c1` (configuration not stated) here?
The Tm shift relative to glycine control was 1.52%.

With `O=C(Nc1c(Br)cc2c(c1Br)Cc1ccccc1-2)C(F)(F)F` as the molecule, how does the Tm shift relative to glycine control read?
Its Tm shift relative to glycine control is 11.5% (active).

How did the Tm shift relative to glycine control turn out when `Cc1cc(Cl)ccc1OCCCC(=O)NCc1ccncc1` was run?
Its Tm shift relative to glycine control is 21.3% (active).

How did the Tm shift relative to glycine control turn out when `COc1ccc(C(=O)C2CCCN(Cc3cccn3-c3ccccn3)C2)c(C)c1` (configuration not stated) was run?
Its Tm shift relative to glycine control is 0%.

With `COc1cc2ccccc2cc1C(=O)Nc1ccc(S(=O)(=O)Nc2cc(C)on2)cc1` as the molecule, how does the Tm shift relative to glycine control read?
The Tm shift relative to glycine control was -5.06%.

Which Tm shift relative to glycine control does the source give for `C(=N\Nc1ccc2ccccc2n1)/c1ccc2c(c1)OCO2` here?
Its Tm shift relative to glycine control is -7.73%.
